Data taken from the supplement of paper PMC11732987, “Enantioselective OTUD7B fragment discovery through chemoproteomics screening and high-throughput optimisation” (Communications Chemistry, 2025).

How the values were obtained:
Experiment in all cases: log2 ratio of Biotin-Ahx-Ub-VS probe labelling (fragment/DMSO); higher = less target engagement (more negative = stronger competition), active = hit call of the paper (q ≤ 0.05, log2 ratio ≤ -1)
Details in all cases: compound concentration: 200 uM; treatment time: 3 h
USP42 = biological target: T1, USP42 (UniProt Q9H9J4)
T1 sequence (whole entry): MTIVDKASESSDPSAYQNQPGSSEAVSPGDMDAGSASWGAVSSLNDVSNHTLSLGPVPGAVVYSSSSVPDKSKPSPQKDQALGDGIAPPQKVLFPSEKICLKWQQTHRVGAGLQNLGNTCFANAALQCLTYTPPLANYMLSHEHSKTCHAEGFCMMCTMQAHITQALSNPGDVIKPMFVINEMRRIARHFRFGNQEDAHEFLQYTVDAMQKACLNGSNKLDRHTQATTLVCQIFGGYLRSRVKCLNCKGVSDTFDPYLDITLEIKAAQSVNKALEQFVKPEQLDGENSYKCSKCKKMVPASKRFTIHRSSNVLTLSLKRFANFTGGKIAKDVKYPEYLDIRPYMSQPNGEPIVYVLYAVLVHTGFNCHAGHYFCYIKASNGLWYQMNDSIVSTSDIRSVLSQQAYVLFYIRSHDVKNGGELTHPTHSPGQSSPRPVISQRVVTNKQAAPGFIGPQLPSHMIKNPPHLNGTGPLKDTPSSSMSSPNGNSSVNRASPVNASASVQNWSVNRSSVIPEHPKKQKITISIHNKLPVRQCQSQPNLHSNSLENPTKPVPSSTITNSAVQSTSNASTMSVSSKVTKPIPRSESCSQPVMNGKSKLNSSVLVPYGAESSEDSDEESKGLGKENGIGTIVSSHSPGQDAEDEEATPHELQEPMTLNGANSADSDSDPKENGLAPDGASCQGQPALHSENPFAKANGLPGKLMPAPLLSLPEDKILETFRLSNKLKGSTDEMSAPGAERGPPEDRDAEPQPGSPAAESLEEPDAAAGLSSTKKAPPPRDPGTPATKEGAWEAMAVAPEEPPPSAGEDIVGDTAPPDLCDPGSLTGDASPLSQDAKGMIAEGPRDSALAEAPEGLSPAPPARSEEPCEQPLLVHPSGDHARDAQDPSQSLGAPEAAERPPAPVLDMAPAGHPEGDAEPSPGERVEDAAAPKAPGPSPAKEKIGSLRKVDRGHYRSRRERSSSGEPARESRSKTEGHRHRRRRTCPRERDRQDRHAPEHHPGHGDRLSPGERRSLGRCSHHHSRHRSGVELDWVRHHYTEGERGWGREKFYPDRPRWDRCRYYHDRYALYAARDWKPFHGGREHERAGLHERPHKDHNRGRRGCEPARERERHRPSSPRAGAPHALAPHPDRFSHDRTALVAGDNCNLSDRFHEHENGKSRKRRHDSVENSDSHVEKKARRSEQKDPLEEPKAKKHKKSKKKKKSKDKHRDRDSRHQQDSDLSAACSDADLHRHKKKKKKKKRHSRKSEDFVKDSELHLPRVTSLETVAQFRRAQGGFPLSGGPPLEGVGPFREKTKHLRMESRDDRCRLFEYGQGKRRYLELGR
In short: (§1)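 HEK293T lysate (495 µg per sample, in Tris/CHAPS/IGEPAL buffer with protease inhibitors) was treated in triplicate with fragment at 200 µM or with DMSO for 3 h. It was then treated with Biotin-Ahx-Ub-VS (0.5 µM final) for 1 h. Labelled DUBs were NeutrAvidin-enriched, digested with LysC and trypsin, and run by diaPASEF LC-MS/MS. Spectronaut label-free quantities were global-median-normalised. Values are average log2 ratios fragment/DMSO by unpaired t-test, using proteins with ≥2 unique peptides.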

USP46 = USP46 (UniProt P62068)
USP46, sequence (P62068 whole entry): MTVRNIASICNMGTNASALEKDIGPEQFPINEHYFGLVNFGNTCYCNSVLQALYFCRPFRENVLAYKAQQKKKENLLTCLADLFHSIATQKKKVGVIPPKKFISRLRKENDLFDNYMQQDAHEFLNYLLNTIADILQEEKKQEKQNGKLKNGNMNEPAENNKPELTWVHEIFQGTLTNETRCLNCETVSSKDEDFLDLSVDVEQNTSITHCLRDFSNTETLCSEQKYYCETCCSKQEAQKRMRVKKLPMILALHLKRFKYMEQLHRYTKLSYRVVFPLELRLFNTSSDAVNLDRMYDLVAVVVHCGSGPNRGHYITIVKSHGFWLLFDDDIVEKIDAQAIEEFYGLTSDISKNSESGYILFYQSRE
In short: as §1

USP47 = biological target: T2, USP47 (UniProt Q96K76)
T2 sequence (whole entry): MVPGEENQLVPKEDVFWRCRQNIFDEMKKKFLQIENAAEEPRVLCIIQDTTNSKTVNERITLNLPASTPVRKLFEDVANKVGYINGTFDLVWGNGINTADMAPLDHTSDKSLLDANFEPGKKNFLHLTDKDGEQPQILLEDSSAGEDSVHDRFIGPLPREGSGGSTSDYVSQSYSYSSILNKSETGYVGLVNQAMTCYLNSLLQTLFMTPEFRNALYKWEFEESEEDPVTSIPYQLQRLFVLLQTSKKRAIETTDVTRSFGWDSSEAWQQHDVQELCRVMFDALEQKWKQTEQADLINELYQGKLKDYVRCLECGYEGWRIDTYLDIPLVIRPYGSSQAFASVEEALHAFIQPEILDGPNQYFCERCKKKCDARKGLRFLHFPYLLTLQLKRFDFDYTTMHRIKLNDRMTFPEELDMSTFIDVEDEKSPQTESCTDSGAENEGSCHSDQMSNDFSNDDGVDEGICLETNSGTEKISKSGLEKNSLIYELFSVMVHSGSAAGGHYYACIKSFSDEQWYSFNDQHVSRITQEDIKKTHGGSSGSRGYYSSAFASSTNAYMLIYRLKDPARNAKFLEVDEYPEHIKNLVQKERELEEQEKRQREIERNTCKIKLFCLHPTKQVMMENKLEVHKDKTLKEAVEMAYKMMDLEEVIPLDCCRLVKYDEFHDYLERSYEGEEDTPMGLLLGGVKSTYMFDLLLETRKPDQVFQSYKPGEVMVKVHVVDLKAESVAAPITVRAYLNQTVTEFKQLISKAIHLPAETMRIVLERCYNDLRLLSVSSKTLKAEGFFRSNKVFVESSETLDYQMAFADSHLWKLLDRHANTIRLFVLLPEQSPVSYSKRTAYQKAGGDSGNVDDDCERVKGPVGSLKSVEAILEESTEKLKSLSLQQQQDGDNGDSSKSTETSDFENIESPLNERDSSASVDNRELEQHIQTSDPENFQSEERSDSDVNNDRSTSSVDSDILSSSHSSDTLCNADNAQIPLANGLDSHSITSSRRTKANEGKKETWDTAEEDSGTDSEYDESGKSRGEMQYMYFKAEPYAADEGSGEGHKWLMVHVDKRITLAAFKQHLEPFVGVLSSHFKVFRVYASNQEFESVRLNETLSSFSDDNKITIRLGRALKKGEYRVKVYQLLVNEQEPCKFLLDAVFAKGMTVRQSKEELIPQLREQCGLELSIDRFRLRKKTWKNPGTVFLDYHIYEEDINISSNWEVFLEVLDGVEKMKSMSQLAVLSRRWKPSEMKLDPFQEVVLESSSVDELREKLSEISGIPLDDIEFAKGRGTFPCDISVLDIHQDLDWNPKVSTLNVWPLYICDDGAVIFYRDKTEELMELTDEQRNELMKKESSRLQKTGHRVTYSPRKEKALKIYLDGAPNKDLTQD
In short: as §1

USP48 = biological target: T3, USP48 (UniProt Q86UV5)
T3 sequence (whole entry): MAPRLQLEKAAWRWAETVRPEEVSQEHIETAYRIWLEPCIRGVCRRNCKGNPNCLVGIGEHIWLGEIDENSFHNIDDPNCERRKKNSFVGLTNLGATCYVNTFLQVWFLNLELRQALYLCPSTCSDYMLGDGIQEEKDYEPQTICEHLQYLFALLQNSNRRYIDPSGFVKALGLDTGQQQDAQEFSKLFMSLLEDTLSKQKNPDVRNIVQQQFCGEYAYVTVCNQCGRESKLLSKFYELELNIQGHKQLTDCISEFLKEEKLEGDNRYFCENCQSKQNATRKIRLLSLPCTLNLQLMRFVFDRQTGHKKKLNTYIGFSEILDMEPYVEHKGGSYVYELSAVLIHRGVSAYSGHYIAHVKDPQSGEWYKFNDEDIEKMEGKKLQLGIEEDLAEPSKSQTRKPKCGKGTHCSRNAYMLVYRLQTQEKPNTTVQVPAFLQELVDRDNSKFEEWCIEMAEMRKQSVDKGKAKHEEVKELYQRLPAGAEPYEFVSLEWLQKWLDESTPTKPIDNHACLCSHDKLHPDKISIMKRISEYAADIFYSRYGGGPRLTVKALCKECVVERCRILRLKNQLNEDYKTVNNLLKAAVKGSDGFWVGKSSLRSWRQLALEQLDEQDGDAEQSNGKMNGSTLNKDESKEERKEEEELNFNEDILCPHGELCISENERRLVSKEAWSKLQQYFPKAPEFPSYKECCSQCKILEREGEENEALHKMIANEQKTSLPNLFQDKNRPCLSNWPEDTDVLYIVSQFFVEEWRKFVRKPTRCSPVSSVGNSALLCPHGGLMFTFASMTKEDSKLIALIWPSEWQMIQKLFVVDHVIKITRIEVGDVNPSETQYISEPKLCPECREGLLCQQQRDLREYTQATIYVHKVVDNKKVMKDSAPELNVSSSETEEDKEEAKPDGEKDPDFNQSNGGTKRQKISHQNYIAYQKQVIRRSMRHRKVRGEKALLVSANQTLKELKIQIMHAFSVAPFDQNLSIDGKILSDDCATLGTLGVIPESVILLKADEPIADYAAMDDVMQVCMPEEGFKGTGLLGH
In short: as §1

USP5 = biological target: T4, USP5 (UniProt P45974)
T4 sequence (whole entry): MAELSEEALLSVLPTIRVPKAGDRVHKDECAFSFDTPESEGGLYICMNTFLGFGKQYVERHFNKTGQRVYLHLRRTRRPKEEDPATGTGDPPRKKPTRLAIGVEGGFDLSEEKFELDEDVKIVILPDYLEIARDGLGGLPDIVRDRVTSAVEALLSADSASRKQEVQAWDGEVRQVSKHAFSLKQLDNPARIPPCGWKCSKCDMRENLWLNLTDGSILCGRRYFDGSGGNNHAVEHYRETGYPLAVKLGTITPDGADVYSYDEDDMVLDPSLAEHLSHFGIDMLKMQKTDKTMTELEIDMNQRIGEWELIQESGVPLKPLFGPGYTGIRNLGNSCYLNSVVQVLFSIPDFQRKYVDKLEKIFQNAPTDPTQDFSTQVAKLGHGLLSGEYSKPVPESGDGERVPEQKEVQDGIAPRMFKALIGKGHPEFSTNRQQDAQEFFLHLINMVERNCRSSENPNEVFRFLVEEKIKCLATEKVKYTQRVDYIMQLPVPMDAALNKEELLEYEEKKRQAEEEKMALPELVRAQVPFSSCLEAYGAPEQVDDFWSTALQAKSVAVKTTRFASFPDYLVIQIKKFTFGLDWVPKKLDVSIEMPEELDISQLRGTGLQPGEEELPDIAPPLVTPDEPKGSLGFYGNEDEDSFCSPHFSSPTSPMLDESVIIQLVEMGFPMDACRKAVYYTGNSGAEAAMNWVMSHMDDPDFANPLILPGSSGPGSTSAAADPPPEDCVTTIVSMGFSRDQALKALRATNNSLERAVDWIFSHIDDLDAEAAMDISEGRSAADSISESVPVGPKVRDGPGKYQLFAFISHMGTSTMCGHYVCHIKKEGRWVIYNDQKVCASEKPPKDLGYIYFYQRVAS
In short: as §1

USP54 = USP54 (UniProt Q70EL1)
USP54, sequence (Q70EL1 whole entry): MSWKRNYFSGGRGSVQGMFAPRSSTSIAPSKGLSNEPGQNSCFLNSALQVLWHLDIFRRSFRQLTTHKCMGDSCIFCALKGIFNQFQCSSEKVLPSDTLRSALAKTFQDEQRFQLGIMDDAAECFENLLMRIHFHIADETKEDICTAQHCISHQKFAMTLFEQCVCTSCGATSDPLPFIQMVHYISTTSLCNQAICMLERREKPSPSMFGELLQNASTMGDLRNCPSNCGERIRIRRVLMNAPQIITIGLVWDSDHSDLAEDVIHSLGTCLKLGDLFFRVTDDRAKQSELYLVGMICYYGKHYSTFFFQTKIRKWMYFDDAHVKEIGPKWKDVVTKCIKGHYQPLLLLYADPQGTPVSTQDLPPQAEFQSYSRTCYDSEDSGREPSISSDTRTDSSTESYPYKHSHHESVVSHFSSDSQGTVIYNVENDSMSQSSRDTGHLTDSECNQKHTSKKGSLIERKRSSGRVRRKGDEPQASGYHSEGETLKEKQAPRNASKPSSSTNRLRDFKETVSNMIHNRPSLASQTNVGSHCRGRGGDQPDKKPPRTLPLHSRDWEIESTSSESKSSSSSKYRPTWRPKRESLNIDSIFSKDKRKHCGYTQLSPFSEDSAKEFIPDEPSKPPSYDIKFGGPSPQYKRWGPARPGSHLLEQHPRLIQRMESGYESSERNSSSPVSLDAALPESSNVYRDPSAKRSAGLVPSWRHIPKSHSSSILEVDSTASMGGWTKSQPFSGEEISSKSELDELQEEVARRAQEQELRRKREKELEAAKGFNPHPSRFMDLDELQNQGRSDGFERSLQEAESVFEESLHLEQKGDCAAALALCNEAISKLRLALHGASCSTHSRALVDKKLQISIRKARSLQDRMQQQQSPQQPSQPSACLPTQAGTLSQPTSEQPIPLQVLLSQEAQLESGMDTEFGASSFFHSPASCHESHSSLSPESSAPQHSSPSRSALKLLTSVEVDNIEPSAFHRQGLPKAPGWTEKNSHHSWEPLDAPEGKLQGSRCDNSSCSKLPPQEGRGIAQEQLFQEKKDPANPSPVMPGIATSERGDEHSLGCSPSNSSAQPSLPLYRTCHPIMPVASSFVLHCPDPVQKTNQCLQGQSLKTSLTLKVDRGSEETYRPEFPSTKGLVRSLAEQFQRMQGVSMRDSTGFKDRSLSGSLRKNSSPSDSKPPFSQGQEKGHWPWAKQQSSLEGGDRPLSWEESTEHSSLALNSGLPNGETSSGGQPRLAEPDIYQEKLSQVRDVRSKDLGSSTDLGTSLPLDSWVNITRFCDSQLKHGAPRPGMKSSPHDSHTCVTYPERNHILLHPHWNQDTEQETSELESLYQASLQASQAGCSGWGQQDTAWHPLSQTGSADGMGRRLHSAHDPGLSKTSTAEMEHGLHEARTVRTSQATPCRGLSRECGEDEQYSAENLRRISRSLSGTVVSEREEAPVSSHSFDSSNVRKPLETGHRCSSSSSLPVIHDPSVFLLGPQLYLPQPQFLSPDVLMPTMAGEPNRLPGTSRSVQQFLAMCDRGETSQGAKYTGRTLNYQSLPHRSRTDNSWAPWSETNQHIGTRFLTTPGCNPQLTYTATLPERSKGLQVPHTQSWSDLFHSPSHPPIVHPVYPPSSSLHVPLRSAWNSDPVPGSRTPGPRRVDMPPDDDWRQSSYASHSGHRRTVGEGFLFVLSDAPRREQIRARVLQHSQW
In short: as §1

USP7 = USP7 (UniProt Q93009)
USP7, sequence (Q93009 whole entry, looked up): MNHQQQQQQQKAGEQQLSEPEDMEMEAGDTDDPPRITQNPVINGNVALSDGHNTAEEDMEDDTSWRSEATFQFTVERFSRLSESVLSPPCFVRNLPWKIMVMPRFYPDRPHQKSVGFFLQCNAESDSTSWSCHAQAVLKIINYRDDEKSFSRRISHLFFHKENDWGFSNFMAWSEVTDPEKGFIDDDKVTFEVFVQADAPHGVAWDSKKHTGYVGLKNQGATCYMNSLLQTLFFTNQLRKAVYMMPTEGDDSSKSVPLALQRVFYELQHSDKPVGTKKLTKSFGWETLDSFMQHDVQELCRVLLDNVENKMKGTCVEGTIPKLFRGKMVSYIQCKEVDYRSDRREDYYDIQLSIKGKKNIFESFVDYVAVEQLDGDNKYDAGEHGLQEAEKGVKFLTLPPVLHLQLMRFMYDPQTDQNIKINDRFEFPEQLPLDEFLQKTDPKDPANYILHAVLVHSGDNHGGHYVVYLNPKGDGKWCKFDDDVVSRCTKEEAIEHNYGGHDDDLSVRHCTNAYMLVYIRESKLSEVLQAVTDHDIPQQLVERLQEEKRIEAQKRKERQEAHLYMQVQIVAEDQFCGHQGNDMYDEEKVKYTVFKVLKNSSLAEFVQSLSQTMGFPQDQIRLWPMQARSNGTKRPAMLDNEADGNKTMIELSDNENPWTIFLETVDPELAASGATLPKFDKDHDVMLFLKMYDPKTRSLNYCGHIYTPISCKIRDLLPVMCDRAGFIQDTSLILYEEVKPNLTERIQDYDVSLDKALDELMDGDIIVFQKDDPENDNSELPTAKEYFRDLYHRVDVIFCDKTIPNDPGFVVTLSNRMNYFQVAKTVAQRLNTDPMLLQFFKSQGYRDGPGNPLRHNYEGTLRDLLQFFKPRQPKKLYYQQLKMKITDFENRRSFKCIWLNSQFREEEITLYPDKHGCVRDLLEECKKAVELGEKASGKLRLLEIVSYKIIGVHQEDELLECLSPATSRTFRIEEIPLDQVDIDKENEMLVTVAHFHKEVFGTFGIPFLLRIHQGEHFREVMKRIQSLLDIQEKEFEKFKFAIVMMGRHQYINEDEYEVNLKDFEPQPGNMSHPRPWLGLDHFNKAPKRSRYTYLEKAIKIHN
In short: as §1

USP8 = biological target: T5, USP8 (UniProt P40818)
T5 sequence (whole entry): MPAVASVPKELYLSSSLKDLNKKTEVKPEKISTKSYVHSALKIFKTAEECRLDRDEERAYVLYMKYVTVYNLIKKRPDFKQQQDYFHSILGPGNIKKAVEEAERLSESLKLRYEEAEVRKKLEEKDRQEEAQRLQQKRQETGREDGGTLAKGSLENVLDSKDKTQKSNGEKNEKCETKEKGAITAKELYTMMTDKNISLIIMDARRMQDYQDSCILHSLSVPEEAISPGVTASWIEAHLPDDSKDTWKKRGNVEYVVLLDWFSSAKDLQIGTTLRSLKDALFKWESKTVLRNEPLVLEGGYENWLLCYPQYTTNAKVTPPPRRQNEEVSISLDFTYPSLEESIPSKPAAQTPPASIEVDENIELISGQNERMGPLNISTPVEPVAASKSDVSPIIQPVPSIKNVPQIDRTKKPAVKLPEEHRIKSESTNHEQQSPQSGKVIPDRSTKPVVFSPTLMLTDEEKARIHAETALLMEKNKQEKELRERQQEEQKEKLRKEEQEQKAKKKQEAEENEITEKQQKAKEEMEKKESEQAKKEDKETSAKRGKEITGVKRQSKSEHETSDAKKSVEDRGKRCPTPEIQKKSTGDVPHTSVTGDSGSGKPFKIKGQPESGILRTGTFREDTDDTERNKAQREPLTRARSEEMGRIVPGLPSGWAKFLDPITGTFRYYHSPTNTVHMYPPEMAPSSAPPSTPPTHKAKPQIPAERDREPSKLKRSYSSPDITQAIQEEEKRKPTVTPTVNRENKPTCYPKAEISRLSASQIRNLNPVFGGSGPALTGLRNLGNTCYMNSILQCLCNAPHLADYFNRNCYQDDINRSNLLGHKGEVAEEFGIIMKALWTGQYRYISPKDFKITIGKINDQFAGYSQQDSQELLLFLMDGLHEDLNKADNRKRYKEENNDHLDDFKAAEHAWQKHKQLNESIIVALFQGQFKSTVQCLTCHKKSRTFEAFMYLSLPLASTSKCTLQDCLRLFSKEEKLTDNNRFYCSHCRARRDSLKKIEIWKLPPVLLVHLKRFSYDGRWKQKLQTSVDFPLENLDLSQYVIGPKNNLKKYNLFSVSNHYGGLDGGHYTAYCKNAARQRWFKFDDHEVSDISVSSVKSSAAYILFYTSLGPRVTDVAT
In short: as §1

Measured: log2 ratio of Biotin-Ahx-Ub-VS probe labelling

O=C(CCl)N(C1=CCCCC1)C1CC1
inactive: USP42 0.331 | USP46 -0.1 | USP47 -0.571 | USP48 -0.64 | USP5 0.124 | USP54 0.551 | USP7 -0.612 | USP8 -0.00831
